Reference: the supplement of paper PMC10338343
± gives the standard deviation.

Experiments:
[1] = system: MILI (PIWIL2) piRISC loaded with piRNA #1 (26 nt); test: pre-steady-state target cleavage rate (min^-1); guide: piRNA #1 5'p-UGAGGUAGUAGGUUGUAUAGUAUCCA; higher = faster piRNA-guided slicing of the target; details: auxiliary factor: 500 nM mouse GTSF1
In short: (§1)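 Cleave-'n-Seq: a transcribed, DNA-blocked target RNA library (0.1 nM) was mixed with 1 nM active affinity-purified piRISC carrying one synthetic guide, with or without 500 nM GTSF1 partner protein, in HEPES–potassium acetate buffer at 33 °C for 0–8 or 0–960 min. Uncleaved targets were sequenced and normalised to depth and to weakly complementary targets. Three trials were pooled, and k3 was capped at 0.0001 min^-1. The pre-steady-state cleavage rate came from a burst-and-steady-state fit.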

[2] = system: EfPiwi piRISC loaded with piRNA #1 (26 nt); test: pre-steady-state target cleavage rate (min^-1); auxiliary factor: 500 nM Ephydatia muelleri Gtsf1; guide: piRNA #1 5'p-UGAGGUAGUAGGUUGUAUAGUAUCCA; MIWI and MILI are mouse PIWI proteins and EfPiwi is from a freshwater sponge; tags in brackets are library labels; higher = faster piRNA-guided slicing of the target
In short: as §1

Sequence	pre-steady-state target cleavage rate [1]	pre-steady-state target cleavage rate [2]
GGAGUGGAUACUUUACAACCUACUACCACA	0.0946 ± 0.011	–
GGAGACCUAUGUAUACAAGCUACUACCUCA	0.147 ± 0.013	–
GGAGACCUAUGAUAACAACCUAAUACCUCA	0.00414 ± 0.0023	–
GGAGACCUUACUAUACUAGCUACUACCUCA	0.171 ± 0.012	–
GGAGACCUAUGUAUACAACCUACUACCAUCA	0.0684 ± 0.01	–
GGAGUGGAUUCUAUACAACCUACUAGCUCA	0.0603 ± 0.012	–
GGAGACCUAUGAAUACAACCUACUACCUGA	0.00268 ± 0.0026	–
GGAGACCUUACUAUUCAACCAACUACCUCA	0.00367 ± 0.0028	–
GGAGAGGAUAGUAUAGAACCUACUACCUCA	0.0708 ± 0.012	–
GGAGACCAUACUAUACAACCUACUACCUGCA	0.213 ± 0.023	–
GGAGACCAUACUAUACAACGAUCUACCUCA	< 0.0001	–
GGAGACCUAUGUAAACAAGCUACUACCUCA	0.0459 ± 0.0073	–
GGAGACCUAUGAUAUGUUGGUACUACGAGA	< 0.0001	–
GGAGUGGAUACCAUACAACCUACUACCUCA	0.231 ± 0.02	–
GGAGACCUAUGAAUACAACCUACUUCCUCA	0.00371 ± 0.0019	–
GGAGACCUAUGAAUACAACCUAUUACCUCA	0.00604 ± 0.003	–
GGAGACCUAUGUAUUCAACGUACUACCUCA	0.00676 ± 0.0018	–
GGAGACCUAUGAAUACUACCUACUACCACA	0.00343 ± 0.0025	–
GGAGACCUAUGUAUACAACCUACAACCACA	0.0115 ± 0.0032	< 0.0001
GGAGACCUAUGAAUACAACCUACUGACCUCA	0.00755 ± 0.0029	–
GGAGUGGAUACUAUCCAACCUACUACCUCA	0.197 ± 0.01	0.0097 ± 0.0041
GGAGUGGAUACUAUACAACACUACUACCUCA	0.00621 ± 0.0026	0.00629 ± 0.003
GGAGACGAUACUAUACAACCUACUACCUCA [g2:g24:cont:t1A]	0.21 ± 0.018	0.0773 ± 0.024
GGAGACCUAACAAUACAACGUACUACCUCA	0.00908 ± 0.0045	–

Sequence	pre-steady-state target cleavage rate [1]	pre-steady-state target cleavage rate [2]
GGAGACCUAUGUAUUCAACCUACUUCCUCA	0.00515 ± 0.0026	–
GGAGACCUUACUAUUCAACGUACUACCUCA	0.0187 ± 0.0035	–
GGAGACCAUAGUAUACAUCCUACUACCUCA	0.19 ± 0.014	0.00617 ± 0.0032
GGAGACCUUACUAUACAAGCUAGUACCUCA	0.138 ± 0.02	–
GGAGAGGAAACUAUACAACCUACUAGCUCA	0.0535 ± 0.019	0.00276 ± 0.0019
GGAGACGAUACUAUACAACCUACUAACCUCA	0.194 ± 0.02	0.0059 ± 0.0019
GGAGACGAUACUAUACAGCCUACUACCUCA	0.16 ± 0.015	0.0104 ± 0.0039
GGAGUGGAUACUAUACAACCUACUACCUGCA	0.109 ± 0.012	0.00841 ± 0.0028
GGAGAGGAUACUAUACAACCUAUACCUCA	0.00606 ± 0.0021	0.00469 ± 0.0024
GGAGACGUUACUAUACAACCUACUAGCUCA	0.0954 ± 0.016	0.0029 ± 0.0017
GGAGACCUUACUAUACAACCGACUACCUCA	0.00424 ± 0.0031	0.00553 ± 0.0036
GGAGUGGAUAGUAUACAACCUACUACGUCA	0.0386 ± 0.0083	0.00277 ± 0.0018
GGAGACCAUACUAUACAACCUACUACCUUCA	0.2 ± 0.018	0.0679 ± 0.02
GGAGACCAUUCUUUACAACCUACUACCUCA	0.0902 ± 0.012	0.0111 ± 0.0056
GGAGACCUAUCUAAACAACCUACUAGCUCA	0.0571 ± 0.011	–
GGAGAGGUUACUAUACAACCAACUACCUCA	0.00725 ± 0.0016	–
GGAGAGGAAACUAUACAACCUACUACCACA	0.155 ± 0.03	0.00262 ± 0.0018
GGAGAGGAUACUAUACAACCUACUACCUA	0.104 ± 0.013	0.217 ± 0.081
GGAGAGGAUACUAUACAACGUACUACCUCA	0.0143 ± 0.003	0.0053 ± 0.0021
GGAGACCUAUGUAGUACAACCUACUACCUCA	0.00758 ± 0.0032	0.00368 ± 0.0031
GGAGACCUAUGAUUACAACCUACUACCUCG [g2:g17:cont:t1G]	0.00649 ± 0.0032	–
GGAGACCCUACUAUACAACCUACUACCUCA	0.207 ± 0.021	0.153 ± 0.051
GGAGACGAUACAAUACAACCUUCUACCUCA	0.0137 ± 0.0038	0.00327 ± 0.0022
GGAGACCUUACUAUACAAUCUACUACCUCA	0.127 ± 0.01	0.00599 ± 0.0041

Sequence	pre-steady-state target cleavage rate [1]	pre-steady-state target cleavage rate [2]
GGAGAGCAUACUAUACAUCCUACUACCUCA	0.335 ± 0.02	0.00491 ± 0.0024
GGAGACGAUACUAUACAACCUAACUACCUCA	0.0232 ± 0.0036	0.0045 ± 0.0021
GGAGAGGAUACUAUACAACCUACUACAUCA	0.0431 ± 0.0077	0.00573 ± 0.0027
GGAGUGGAUACUAACAACCUACUACCUCA	0.183 ± 0.011	0.00566 ± 0.0038
GGAGUGGAUACUAUACAACCUACUACAUCA	0.0416 ± 0.0072	0.00707 ± 0.0031
GGAGACGAUACUUUACAACCUACAACCUCA	0.0642 ± 0.013	–
GGAGACCUAACUAUACAACCUACGACCUCA	0.129 ± 0.027	0.00261 ± 0.0025
GGAGAGGAUACUAUACAACCUACUAUCCUCA	0.0143 ± 0.0055	0.00536 ± 0.0025
GGAGACCUAACUAUACAACCUACUACGAGA	0.0403 ± 0.019	0.00515 ± 0.0032
GGAGACGAUACUAUACUACCUAGUACCUCA	0.0742 ± 0.015	0.00268 ± 0.0016
GGAGACCUUACUAUACAACCUACUACCACA	0.18 ± 0.018	0.00339 ± 0.0016
GGAGACGAUACUAUACAACCUACUACGUCA	0.081 ± 0.012	0.00658 ± 0.002
GGAGACGAUAGCUAUACAACCUACUACCUCA	0.0779 ± 0.0075	0.0112 ± 0.0049
GGAGACGAUACUAAACAACGUACUACCUCA	0.017 ± 0.0026	0.00192 ± 0.0019
GGAGACGAUACUAUACAACCUACAACCUCA	0.142 ± 0.019	0.00407 ± 0.0013
GGAGACGAAACAAUACAACCUACUACCUCA	0.167 ± 0.026	0.00789 ± 0.0038
GGAGAGGAUACUAAACAUCCUACUACCUCA	0.276 ± 0.022	0.00524 ± 0.0024
GGAGAGGAUACUAUACAUGCUACUACCUCA	0.0905 ± 0.01	0.0065 ± 0.0032
GGAGAGGAUACUAUACAACCAACUACCUCA	0.00747 ± 0.0023	0.00561 ± 0.002
GGAGUGGAUUCUAUACAUCCUACUACCUCA	0.299 ± 0.013	0.00479 ± 0.0026
GGAGAGGAUACUAUACAACCUAAUACCUCA	0.0575 ± 0.01	0.00595 ± 0.0025
GGAGAGGAUUGUAUACAACCUACUACCUCA	0.103 ± 0.0085	0.00676 ± 0.0048
GGAGUCGAUACUAUACAACCUACAACCUCA	0.0405 ± 0.0054	0.00324 ± 0.0017
GGAGACCAAAGUAUACAACCUACUACCUCA	0.0438 ± 0.0093	0.0166 ± 0.0082

Sequence	pre-steady-state target cleavage rate [1]	pre-steady-state target cleavage rate [2]
GGAGACCAUACUAUACAACCUACUUACCUCA	0.175 ± 0.017	0.00697 ± 0.0031
GGAGAGGAUACUAUUCAAGCUACUACCUCA	0.131 ± 0.014	0.00323 ± 0.002
GGAGACCAUACUAUACAACCUACUAUCCUCA	0.219 ± 0.019	0.00375 ± 0.0028
GGAGUGGAUACUAAACAUCCUACUACCUCA	0.242 ± 0.013	0.0059 ± 0.0024
GGAGACCUUACUAUACAACCUACUACCUCA [g2:g22:cont:t1A]	0.165 ± 0.018	0.0238 ± 0.0084
GGAGACGAUACUAUACUACCUACAACCUCA	0.181 ± 0.017	0.00176 ± 0.0015
GGAGACCUUACUAUACAACCUUCUACCUCA	0.00711 ± 0.0021	0.00767 ± 0.0037
GGAGAGGAUACUAUACAAGCUACAACCUCA	0.0872 ± 0.017	0.00258 ± 0.0015
GGAGACCAUACUAUACAACCUACAACCUCA	0.189 ± 0.024	0.00489 ± 0.0019
GGAGACGAUACUAUACAACCUACUACCUGCA	0.203 ± 0.021	0.00933 ± 0.0034
GGAGUGGAUACUAUACAUCCUACUUCCUCA	0.0127 ± 0.0032	0.00326 ± 0.0017
GGAGACGAUACUAUACAACCUAUCUACCUCA	0.17 ± 0.017	0.00473 ± 0.0019
GGAGUGGAUACUAUACAAACUACUACCUCA	0.195 ± 0.015	0.0127 ± 0.0051
GGAGAGGAUACUAUUCAUCCUACUACCUCA	0.273 ± 0.02	0.00619 ± 0.0034
GGAGAGGAUAGUAUACAACCUACUACGUCA	0.0614 ± 0.0098	0.0031 ± 0.0021
GGAGACCUUACUAUACAACCUACUUCCUCA	0.0805 ± 0.016	0.0038 ± 0.0028
GGAGACCUAUCUAUACAACCUACAACCUCA	0.0886 ± 0.013	0.00366 ± 0.0032
GGAGUGGAUAUUAUACAACCUACUACCUCA	0.178 ± 0.0094	0.00879 ± 0.0043
GGAGAGGAUACUAUACAACCUCACUACCUCA	0.00456 ± 0.0027	0.00378 ± 0.0026
GGAGACGAUACUAAACAUCCUACUACCUCA	0.267 ± 0.021	0.00359 ± 0.0026
GGAGACCAUACAAUACAACCUACUACCUGA	0.12 ± 0.019	0.00286 ± 0.0028
GGAGACCUAUGUAUACAACCUAGUACCUCA	0.00921 ± 0.0021	0.00291 ± 0.0029
GGAGACCUUACUAUACAAGCUACUAGCUCA	0.0972 ± 0.02	0.00451 ± 0.0043
GGAGAGGAAACUAUACAACCUUCUACCUCA	0.00762 ± 0.006	0.00297 ± 0.0027
